Experimental data from the supplement of paper PMC4466140.

How the values were obtained:
Assay in all cases: SPOT peptide array binding signal intensity (averaged, normalized) (arbitrary units (background-subtracted, floor 0; scale differs between SH3 domains)); higher = stronger binding of the SH3 domain to the peptide
AgAbp1 = target: AgAbp1
In short: (§1)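 To measure binding, SH3 domains from four yeast species were fused to GST, expressed in E. coli BL21(DE3) and purified on glutathione Sepharose. Each domain was incubated at 10 μg/ml overnight at 4°C on cellulose membranes with synthetic 15-mer peptides whose cysteines were replaced by serines. Anti-GST antibody, an HRP anti-mouse secondary and luminol were used for detection, and images were quantified with Genespotter. Reported binding signal is normalized, background-subtracted spot intensity averaged over replicates, in arbitrary units that differ between domains.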

AgBbc1 = target: AgBbc1
In short: as §1

AgBem1-D1 = target: AgBem1-D1
In short: as §1

AgBzz1-D1 = target: AgBzz1-D1
In short: as §1

AgBzz1-D2 = target: AgBzz1-D2
In short: as §1

AgCyk3 = target: AgCyk3
In short: as §1

AgFus1 = target: AgFus1
In short: as §1

AgHof1 = target: AgHof1
In short: as §1

AgHse1 = target: AgHse1
In short: as §1

AgLsb1 = target: AgLsb1
In short: as §1

AgLsb4 = target: AgLsb4
In short: as §1

AgMyo5 = target: AgMyo5
In short: as §1

AgNbp2 = target: AgNbp2
In short: as §1

AgRvs167 = target: AgRvs167
In short: as §1

AgSho1 = target: AgSho1
In short: as §1

AgSla1-D1-D2 = target: AgSla1-D1-D2
In short: as §1

AgSla1-D3 = target: AgSla1-D3
In short: as §1

CaAbp1-D1 = target: CaAbp1-D1
In short: as §1

CaAbp1-D2 = target: CaAbp1-D2
In short: as §1

CaBbc1 = target: CaBbc1
In short: as §1

CaBem1-D1 = target: CaBem1-D1
In short: as §1

CaBzz1-D1 = target: CaBzz1-D1
In short: as §1

CaBzz1-D2 = target: CaBzz1-D2
In short: as §1

CaCyk3 = target: CaCyk3
In short: as §1

CaFus1 = target: CaFus1
In short: as §1

CaHof1 = target: CaHof1
In short: as §1

CaHse1 = target: CaHse1
In short: as §1

CaLsb1 = target: CaLsb1
In short: as §1

CaLsb4 = target: CaLsb4
In short: as §1

CaMyo5 = target: CaMyo5
In short: as §1

CaNbp2 = target: CaNbp2
In short: as §1

CaRvs167 = target: CaRvs167
In short: as §1

CaRvs167-3 = target: CaRvs167-3
In short: as §1

CaSho1 = target: CaSho1
In short: as §1

CaSla1-D1-D2 = target: CaSla1-D1-D2
In short: as §1

CaSla1-D3 = target: CaSla1-D3
In short: as §1

ScAbp1 = target: ScAbp1
In short: as §1

ScBbc1 = target: ScBbc1
In short: as §1

ScBem1-D1 = target: ScBem1-D1
In short: as §1

ScBzz1-D1 = target: ScBzz1-D1
In short: as §1

ScBzz1-D2 = target: ScBzz1-D2
In short: as §1

ScCyk3 = target: ScCyk3
In short: as §1

ScFus1 = target: ScFus1
In short: as §1

ScHof1 = target: ScHof1
In short: as §1

ScHse1 = target: ScHse1
In short: as §1

ScLsb1 = target: ScLsb1
In short: as §1

ScLsb2 = target: ScLsb2
In short: as §1

ScLsb3 = target: ScLsb3
In short: as §1

ScLsb4 = target: ScLsb4
In short: as §1

ScMyo3 = target: ScMyo3
In short: as §1

ScMyo5 = target: ScMyo5
In short: as §1

ScNbp2 = target: ScNbp2
In short: as §1

ScPex13 = target: ScPex13
In short: as §1

ScRvs167 = target: ScRvs167
In short: as §1

ScSho1 = target: ScSho1
In short: as §1

ScSla1-D1-D2 = target: ScSla1-D1-D2
In short: as §1

ScSla1-D3 = target: ScSla1-D3
In short: as §1

SpAbp1-D1 = target: SpAbp1-D1
In short: as §1

SpBbc1 = target: SpBbc1
In short: as §1

SpBzz1-D1 = target: SpBzz1-D1
In short: as §1

B1: unnamed (peptide)
chain: KKIRLIFTYPSTVGR
Q: How did the “SPOT peptide array binding signal intensity” value (AgAbp1) turn out when B1 was run?
A: Its value is 11.

Q: And the “SPOT peptide array binding signal intensity” value (AgBbc1)?
A: The value was 22.8.

Q: What about the “SPOT peptide array binding signal intensity” value (AgBem1-D1) of the same binder?
A: Its value is 241.

Q: And the “SPOT peptide array binding signal intensity” value (AgBzz1-D1)?
A: Its value is 22.5.

Q: What about the “SPOT peptide array binding signal intensity” value (AgBzz1-D2) of the same binder?
A: The value was 50.

Q: What about the “SPOT peptide array binding signal intensity” value (AgCyk3) of the same binder?
A: Its value is 49.

Q: What about the “SPOT peptide array binding signal intensity” value (AgFus1) of the same binder?
A: The value was 2480.

Q: What about the “SPOT peptide array binding signal intensity” value (AgHof1) of the same binder?
A: Its value is 47.

Q: And the “SPOT peptide array binding signal intensity” value (AgHse1)?
A: The value was 1210.

Q: What about the “SPOT peptide array binding signal intensity” value (AgLsb1) of the same binder?
A: Its value is 58.8.

Q: And the “SPOT peptide array binding signal intensity” value (AgLsb4)?
A: The value was 577.

Q: What about the “SPOT peptide array binding signal intensity” value (AgMyo5) of the same binder?
A: The value was 2.5.

Q: What about the “SPOT peptide array binding signal intensity” value (AgNbp2) of the same binder?
A: The value was 688.

Q: And the “SPOT peptide array binding signal intensity” value (AgRvs167)?
A: Its value is 6.17.

Q: What about the “SPOT peptide array binding signal intensity” value (AgSho1) of the same binder?
A: Its value is 426.

Q: And the “SPOT peptide array binding signal intensity” value (AgSla1-D1-D2)?
A: The value was 428.

Q: What about the “SPOT peptide array binding signal intensity” value (AgSla1-D3) of the same binder?
A: The value was 4.5.

Q: And the “SPOT peptide array binding signal intensity” value (CaAbp1-D1)?
A: Its value is 504.

Q: What about the “SPOT peptide array binding signal intensity” value (CaAbp1-D2) of the same binder?
A: Its value is 268.

Q: What about the “SPOT peptide array binding signal intensity” value (CaBbc1) of the same binder?
A: Its value is 86.8.

Q: What about the “SPOT peptide array binding signal intensity” value (CaBem1-D1) of the same binder?
A: Its value is 73.5.

Q: And the “SPOT peptide array binding signal intensity” value (CaBzz1-D1)?
A: The value was 142.

Q: And the “SPOT peptide array binding signal intensity” value (CaBzz1-D2)?
A: The value was 99.2.

Q: And the “SPOT peptide array binding signal intensity” value (CaCyk3)?
A: Its value is 118.

Q: And the “SPOT peptide array binding signal intensity” value (CaFus1)?
A: Its value is 4650.

Q: And the “SPOT peptide array binding signal intensity” value (CaHof1)?
A: Its value is 2.25.

Q: What about the “SPOT peptide array binding signal intensity” value (CaHse1) of the same binder?
A: The value was 282.

Q: What about the “SPOT peptide array binding signal intensity” value (CaLsb1) of the same binder?
A: Its value is 79.2.

Q: And the “SPOT peptide array binding signal intensity” value (CaLsb4)?
A: Its value is 354.

Q: What about the “SPOT peptide array binding signal intensity” value (CaMyo5) of the same binder?
A: Its value is 77.2.

Q: What about the “SPOT peptide array binding signal intensity” value (CaNbp2) of the same binder?
A: Its value is 966.

Q: And the “SPOT peptide array binding signal intensity” value (CaRvs167)?
A: The value was 274.

Q: What about the “SPOT peptide array binding signal intensity” value (CaRvs167-3) of the same binder?
A: The value was 2180.

Q: What about the “SPOT peptide array binding signal intensity” value (CaSho1) of the same binder?
A: The value was 1570.

Q: What about the “SPOT peptide array binding signal intensity” value (CaSla1-D1-D2) of the same binder?
A: The value was 21.

Q: And the “SPOT peptide array binding signal intensity” value (CaSla1-D3)?
A: Its value is 487.

Q: What about the “SPOT peptide array binding signal intensity” value (ScAbp1) of the same binder?
A: The value was 15.

Q: What about the “SPOT peptide array binding signal intensity” value (ScBbc1) of the same binder?
A: The value was 4.75.

Q: What about the “SPOT peptide array binding signal intensity” value (ScBem1-D1) of the same binder?
A: Its value is 19.

Q: And the “SPOT peptide array binding signal intensity” value (ScBzz1-D1)?
A: Its value is 23.

Q: And the “SPOT peptide array binding signal intensity” value (ScBzz1-D2)?
A: The value was 325.

Q: What about the “SPOT peptide array binding signal intensity” value (ScCyk3) of the same binder?
A: Its value is 210.

Q: And the “SPOT peptide array binding signal intensity” value (ScFus1)?
A: Its value is 3720.

Q: And the “SPOT peptide array binding signal intensity” value (ScHof1)?
A: Its value is 1.75.

Q: And the “SPOT peptide array binding signal intensity” value (ScHse1)?
A: The value was 1750.

Q: What about the “SPOT peptide array binding signal intensity” value (ScLsb1) of the same binder?
A: Its value is 32.

Q: What about the “SPOT peptide array binding signal intensity” value (ScLsb2) of the same binder?
A: Its value is 5.

Q: And the “SPOT peptide array binding signal intensity” value (ScLsb3)?
A: Its value is 389.

Q: What about the “SPOT peptide array binding signal intensity” value (ScLsb4) of the same binder?
A: The value was 60.

Q: What about the “SPOT peptide array binding signal intensity” value (ScMyo3) of the same binder?
A: The value was 4.

Q: What about the “SPOT peptide array binding signal intensity” value (ScMyo5) of the same binder?
A: Its value is 5.

Q: What about the “SPOT peptide array binding signal intensity” value (ScNbp2) of the same binder?
A: Its value is 744.

Q: And the “SPOT peptide array binding signal intensity” value (ScPex13)?
A: Its value is 14.5.

Q: And the “SPOT peptide array binding signal intensity” value (ScRvs167)?
A: The value was 26.2.

Q: What about the “SPOT peptide array binding signal intensity” value (ScSho1) of the same binder?
A: Its value is 2150.

Q: And the “SPOT peptide array binding signal intensity” value (ScSla1-D1-D2)?
A: The value was 83.5.

Q: What about the “SPOT peptide array binding signal intensity” value (ScSla1-D3) of the same binder?
A: Its value is 57.8.

Q: And the “SPOT peptide array binding signal intensity” value (SpAbp1-D1)?
A: Its value is 132.

Q: And the “SPOT peptide array binding signal intensity” value (SpBbc1)?
A: Its value is 41.

Q: And the “SPOT peptide array binding signal intensity” value (SpBzz1-D1)?
A: Its value is 133.
